An excerpt weighted towards active compounds, which were near 3.5% of everything screened.
HSP90 inh: HSP90 inhibitors, primary screen, cell lysate, luminescence; 290,000 tested, 0.91% active; inhibition, % at 5.6 µM; Heat shock protein HSP 90 (rabbit reticulocyte lysate; luciferase refolding); Rabbit reticulocyte lysate, luciferase refolding luminescence, 3 h; AID 1789, 2009;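 active = inhibition above the screen-wide mean plus 3 SD, computed separately per campaign, cut at about 16% in these data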;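 note: inhibitors lower the luminescence because luciferase stays unfolded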
Platelet DG rel: inhibitors of platelet dense granule secretion, primary screen, cell-based, MLPCN, human platelets. human platelet-rich plasma, SFLLRN dense granule ATP release, luminescence. inhibition, %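 (compounds screened at 7.5 µM in platelet-rich plasma)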. 300,000 tested, 0.22% active;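 active = mean replicate score, as percent of positive control, at or above 50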
PPC-1+TRAIL kill: compounds killing PPC-1 cancer cells with TRAIL present, primary screen, TRAIL potentiator project, ATPLite luminescence, uHTS; PPC-1 cells + TRAIL, ATPLite viability luminescence; cell killing (% activity), % at 4 µM or 5 µM; 220,000 tested, 0.41% active; AID 1443, 2008;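 active = cell killing above 50% in the first pass at 4 µM, then a duplicate retest at 5 µM averaging 50% or more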
TROY NFkB inh: inhibitors of TROY-driven NF-kB signaling, primary screen, Q293 LMP1-TROYcd cells, NF-kB luciferase, uHTS | Q293 LMP1-TROYcd NF-kB luciferase reporter, 4 h | inhibition, % at 10 µM | 360,000 tested, 0.98% active | AID 1347056, 2019;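 active = compounds whose plate-normalised and pattern-corrected inhibition of the luciferase reporter signal at the single screening dose is 50% or more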
TWEAK-Fn14 inh: inhibitors of TWEAK-Fn14 signaling, primary screen, luciferase reporter cells, uHTS | TWEAK-stimulated Fn14 reporter cells, luciferase luminescence, 8 h | inhibition, % at 10 µM | 360,000 tested, 2% active; in the data active = inhibition above about 50%
C8 TRAIL sens: viability loss with TRAIL in NB7+C8 cells, primary screen, TRAIL sensitizer project, cell-based, ATPlite luminescence; inhibition (viability loss, TRAIL sensitization), % at 10 µM; 360,000 tested, 1% active; AID 624354, 2012;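 active = compounds causing at least 50% loss of cell viability in the single-dose screen, relative to plate controls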
HSP90 confirm: HSP90 inhibitors, confirmation, cell lysate, luminescence. shares compounds with HSP90 inh. rabbit reticulocyte lysate, luciferase refolding luminescence, 3 h. inhibition, % at 5.9 µM. 2,300 tested, 64% active; in the data active = inhibition above about 18%
luciferase ctr: firefly luciferase inhibitors, HSP90 counter-screen, confirmation, artefact control for HSP90 inhibitor project, biochemical, luminescence, triplicate; inhibition, % at 5.9 µM; purified native firefly luciferase; shares compounds with HSP90 inh; AID 1847, 2009; 2,300 tested, 48% active;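 active = inhibition above the mean inhibition of all tested sample wells plus 3 SD, cut at about 10% in these data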
Target sequence (P08659 whole entry, looked up): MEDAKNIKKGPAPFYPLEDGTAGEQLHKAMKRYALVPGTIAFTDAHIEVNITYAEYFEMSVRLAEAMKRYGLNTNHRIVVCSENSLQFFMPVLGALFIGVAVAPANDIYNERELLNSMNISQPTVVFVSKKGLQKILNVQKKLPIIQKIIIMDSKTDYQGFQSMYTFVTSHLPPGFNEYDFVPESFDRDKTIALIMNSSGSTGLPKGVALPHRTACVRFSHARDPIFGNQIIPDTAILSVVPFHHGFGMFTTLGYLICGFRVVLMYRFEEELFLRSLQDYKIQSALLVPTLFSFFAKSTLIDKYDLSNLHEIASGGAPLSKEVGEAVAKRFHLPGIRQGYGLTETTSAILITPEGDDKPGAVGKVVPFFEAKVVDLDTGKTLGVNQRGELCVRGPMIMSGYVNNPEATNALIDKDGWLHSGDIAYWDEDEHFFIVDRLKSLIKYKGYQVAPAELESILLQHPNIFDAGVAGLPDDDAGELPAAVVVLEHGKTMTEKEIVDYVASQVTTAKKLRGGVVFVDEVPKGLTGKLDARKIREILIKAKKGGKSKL
Numbers stand for hits; i = inactive; nt = no result shown.

SMILES | HSP90 inh | Platelet DG rel | PPC-1+TRAIL kill | TROY NFkB inh | TWEAK-Fn14 inh | C8 TRAIL sens | HSP90 confirm | luciferase ctr
CNC(=O)c1cccc(NC(=O)c2ccccc2OCc2ccccc2)c1 | i | i | nt | i | i | i | nt | nt
Cc1nc(Nc2ccc(C(=O)O)cc2)sc1-c1ccccc1 | 34 | i | i | 56 | 93 | i | 84 | 63
CC(=O)N1/C(=C/c2ccc(N(C)C)cc2)C(=O)c2ccccc21 | 18.3 | i | i | 66.5 | 86.1 | i | i | i
O=C(/C=C/c1ccccc1)c1ccc2c(c1)OCCCCO2 | 33 | i | i | i | i | i | 33 | 29
COc1cc(CCCN2CCNC[C@H]2Cc2cccc3ccccc23)cc(OC)c1OC | nt | nt | nt | i | i | i | nt | nt
COC(=O)CC1=C(C)C(=O)CC2C(C)(C)CCCC12C (stereo not drawn) | 19 | i | i | i | i | i | i | i
Cc1nn(-c2ccccc2)c2sc(-c3n[nH]c(=S)o3)cc12 | 19 | i | i | i | i | i | i | i
CN=C1S/C(=C\c2cn(C(C)=O)nc2-c2ccccc2)C(=O)N1C | i | nt | nt | nt | nt | nt | nt | nt
N=c1occ(C(=O)c2cc(F)ccc2O)cc1C(=O)NC1CCCCC1 | i | i | i | i | i | i | nt | nt
COc1ccccc1-c1cc(C(=O)Nc2cccnc2Cl)no1 | i | i | nt | i | i | i | nt | nt
COc1cc(OC)cc(C2=Cc3ccc(OC)cc3C(CC(C)=O)N2c2ccc(C#CC3(O)CCCCC3)cc2)c1 (stereo not drawn) | nt | nt | nt | i | i | i | nt | nt
Cc1ccnc(Nc2nc3ccccc3o2)n1 | 22 | i | i | i | 80 | i | 45 | 22
CCc1cc2c(=O)nc3n(c2s1)Cc1ccccc1/C3=C(/O)c1ccccc1Cl | i | i | i | i | i | i | nt | nt
C=CCn1c(=O)c2ccccc2n2c(SCC(=O)NC(C)C)nnc12 | i | i | nt | i | i | i | nt | nt
O=C(C(c1ccccc1)c1ccccc1)N1CCOCC1 | 47 | i | i | i | i | i | i | i
O=C1C(Nc2ccccc2)=C/C(=N/S(=O)(=O)c2cccs2)c2ccccc21 | 37.4 | i | i | i | 96.9 | 96.5 | 94.4 | i
COc1ccc(C)cc1Nc1n[n+](-c2ccccc2)c(-c2cc(OC)c(OC)cc2Br)s1 | i | i | nt | i | i | i | nt | nt
Cc1ccc(S(=O)(=O)/N=C2\C=C(Nc3cccc(C(=O)O)c3)C(=O)c3ccccc32)c(C)c1 | 92.1 | i | nt | i | 92.9 | i | 90.4 | i
O=C(NCCc1cccc(Cl)c1)c1ccc2c(c1)OCO2 | 20 | i | nt | i | i | 57 | 40 | 29
COCCCN=C1NN=C(c2cc(C)n(-c3ccccc3F)c2C)CS1 | 17.6 | i | i | i | 58.5 | 53.3 | 69.5 | 64.4
COc1ccccc1Nc1nc(-c2sc(NC(=O)c3ccc([N+](=O)[O-])cc3)nc2C)cs1 | 72 | i | i | nt | nt | nt | 23 | i
COc1ccc(/C=C2\CCCCC2=O)cc1 | nt | i | nt | i | i | i | nt | nt
CCOc1ccccc1Nc1nc(-c2sc(NC(=O)c3cccc(Cl)c3)nc2C)cs1 | 73 | i | i | i | 64 | i | 33 | i
CCOc1ccc(-c2nc(CN3CCCCC3CCn3cccn3)c(C)o2)cc1 (stereo not drawn) | 18 | i | i | i | i | i | 36 | i
CN(C(=O)COC(=O)c1cc(S(=O)(=O)N2CCOCC2)ccc1F)C1CCS(=O)(=O)C1 (stereo not drawn) | nt | i | nt | i | i | i | nt | nt
SMILES | HSP90 inh | Platelet DG rel | PPC-1+TRAIL kill | TROY NFkB inh | TWEAK-Fn14 inh | C8 TRAIL sens | HSP90 confirm | luciferase ctr
COc1ccccc1Nc1nc(-c2sc(N)nc2C)cs1 | 31 | i | nt | i | i | i | i | i
CC(=O)Nc1ccccc1OCC(=O)c1cc(C)n(Cc2cccs2)c1C | 47.4 | i | i | i | 64.5 | i | 68.7 | i
Cc1nc(N)sc1-c1csc(Nc2ccc(S(N)(=O)=O)cc2)n1 | 60 | i | nt | i | i | i | i | i
Cc1ccc(CNc2nc3cc(-c4ccccc4)sc3c(=O)n2C)c(C)c1 | nt | nt | nt | i | i | i | nt | nt
Cc1ccc(-c2onc3ccc(C(=O)O)cc23)cc1 | 72 | i | nt | i | i | i | 61 | 57
COc1cccc(CNC(=O)CCCc2c[nH]c3ccccc23)c1 | i | i | nt | i | i | i | nt | nt
COC(=O)c1ccc2c(=O)[nH]c(COC(=O)c3[nH]c(C)c(C(C)=O)c3C)nc2c1 | nt | nt | nt | i | i | i | nt | nt
COCCCN=C1NN=C(c2cc(C)n(Cc3ccccc3Cl)c2C)CS1 | 21.3 | i | i | i | i | i | 48.1 | 22.9
CCOc1ccccc1Nc1nc(-c2sc(NC(=O)c3ccccc3)nc2C)cs1 | 46 | i | i | nt | nt | nt | 25 | i
COC(=O)c1c(N)sc(C(=O)NCCc2ccccc2)c1C | 87 | i | nt | 76 | 99 | 75 | 87 | 82
O=C(O)c1ccc(-c2ccc(-c3ccccc3)cc2)s1 | 94 | i | nt | i | i | i | 93 | 83
O=C(NCCc1ccccc1)c1ccc2c(c1)OCCO2 | 85 | i | nt | 83 | 99 | 83 | 97 | 89
O=C(O)c1ccc2nc(-c3ccccc3)c(-c3ccccc3)nc2c1 | 42 | i | i | i | i | i | 51 | 37
Cc1ccc(NCC(=O)Nc2cccc(F)c2)cc1S(=O)(=O)N1CCCCCC1 | i | i | nt | i | i | i | nt | nt
Cc1cc(N2CCCCC2)n2ncc(-c3ccccc3)c2n1 | 37 | i | i | 77 | 81 | 48 | 50 | 54
CCC(Cc1ccccc1)NC(=O)C1CCN(c2nn3c(=O)cc(C)nc3s2)CC1 (stereo not drawn) | i | i | nt | i | i | i | nt | nt
Fc1ccc(F)c(C2=NNC(=Nc3ccccc3F)SC2)c1 | i | i | i | i | i | i | nt | nt
O=C(O)c1cccc(NS(=O)(=O)c2ccc3c(c2)C(=O)c2ccccc2C3=O)c1 | 22.2 | i | i | i | i | i | i | i
COc1ccc(Br)cc1/C=N/NC(=O)c1ccc(COc2ccc3c(c2)CCC3)o1 | i | i | i | i | i | i | nt | nt
COc1ccc(/C=N\Nc2ccccn2)c(OC)c1 | i | i | nt | i | i | i | nt | nt
Cc1cc(OCc2cc(C(=O)N(C)C3CCOC3)no2)cc(C)c1Cl (stereo not drawn) | i | i | nt | i | i | i | nt | nt
CC(C)(C)NC(=O)NC(=O)Cn1ccsc1=N | i | i | i | i | i | i | nt | nt
COc1ccc(C(CNC(=O)c2ccc(OCc3csc(C)n3)cc2)N2CCCC2)cc1 (stereo not drawn) | nt | nt | nt | i | i | i | nt | nt
O=C(O)c1ccc2noc(-c3ccccc3)c2c1 | 41 | i | i | i | i | i | i | i
Cc1ccc2nc(SCC(=O)Nc3ccc4c(c3)OCO4)nc(=O)n2c1 | nt | i | nt | i | i | i | nt | nt
COc1ccc(CN2CCSCC2)c(C)c1C | i | i | nt | i | i | i | nt | nt

Screening data: PubChem, several laboratories
